# Reference: PubChem BioAssay (NCATS)
# Inconclusive results are not listed. Entries that show only a call come without a potency. Active and inactive are the calls of the source. The call rests on the fitted dose curve; in most records, active means well fitted inhibition curve with a large enough effect; inconclusive means small, poorly fitted or top-dose-only effect; inactive means flat fitted curve, though single readings scatter.
# Test system: AS120
# Experiment: qHTS profiling for inhibitors of Plasmodium falciparum proliferation (AID 504749); further: nearly all actives have a fitted effect of over 60% in size
# Conditions: P. falciparum in erythrocytes, SYBR Green DNA, 72 h; series mostly up to 28.7 µM
# In short: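 Infected RBCs, 0.3% parasitemia/2.5% Hct final; cpd 72 h, 37 C, 5% CO2; lysis buffer with saponin/triton/SYBR Green I, o/n RT dark; FI 485/535; norm. to artemisinin (0.29 uM) and DMSO.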
# Potency means the concentration at half of the fitted maximal effect.
row,Structure (SMILES),Potency
1,CCCCCCCCCCCC(=O)OCC(O)C1OCC(O)C1O (configuration not stated),inactive
2,C/C1=C2/[N-]C(C(CC(N)=O)[C@@]2(C)CCC(=O)NCC(C)OP(=O)([O-])O[C@H]2[C@@H](O)[C@@H](n3cnc4cc(C)c(C)cc43)O[C@@H]2CO)[C@]2(C)N=C(/C(C)=C3N=C(/C=C4N=C1C(CCC(N)=O)C\4(C)C)[C@@H](CCC(N)=O)[C@]\3(C)CC(N)=O)[C@@H](CCC(N)=O)[C@]2(C)CC(N)=O.CC(=O)O.[Co] (some centres not stated),inactive
3,CC1(C)OC[C@@H]2O[C@@]3(C(=O)O)OC(C)(C)O[C@@H]3[C@@H]2O1,inactive
4,Cc1ccccc1N1C(=O)c2cc(N)ccc2N/C1=C\F,inactive
5,CCC(C(=O)O)C1OC(C(C)C(O)C(C)C(=O)C(CC)C2OC3(C=CC(O)C4(CCC(C)(C5CCC(O)(CC)C(C)O5)O4)O3)C(C)CC2C)C(C)CC1C (configuration not stated),79.4 nM (active)
6,O=C1C(I)=CC(=C(c2cc(I)c(O)c(I)c2)c2ccccc2C(=O)O)C=C1I,inactive
7,NC(=O)NC(CCC(=O)O)C(=O)O (configuration not stated),inactive
8,COC1CC2CCC(C)[C@](O)(O2)C(=O)C(=O)N2CCCCC2C(=O)OC(C(C)CC2CCC(O)C(OC)C2)CC(=O)C(C)/C=C(/C)C(O)C(OC)C(=O)C(C)CC(C)C=CC=C/C=C\1C (some centres not stated),1120 nM (active)
9,CC(=O)OCC(=O)[C@@]1(O)CCC2C3C[C@H](C)C4=CC(=O)C=CC4(C)C3C(O)CC21C (some centres not stated),inactive
10,CN[C@H](C)CCC=C(C)C,224 nM (active)
11,CC1(C)C2CC[C@]1(C)[C@@H](O)C2,inactive
12,OCC1O[C@H](Oc2ccc(O)cc2)C(O)C(O)C1O (some centres not stated),inactive
